In PubChem BioAssay (NCI) one finds growth data, which are given here for 9 molecules.

What all share (assay): NCI-60 one-dose screen, 48 h (100 = growth as untreated, 0 = no growth, -100 = all killed)
What all share (details): 10 µM unless noted

Test [1] deals with SR leukemia.
The test system of test [2] is OVCAR-8 ovarian.
For test [3], the system named is OVCAR-5 ovarian.
For test [4], the system named is OVCAR-4 ovarian.
Test [5] concerns SK-OV-3 ovarian.
In test [6] the test system is IGROV1 ovarian.
The subject of test [7] is HS 578T breast.
Test [8] deals with NCI/ADR-RES ovarian.
Test [9] deals with T-47D breast.
Test [10] has as its system BT-549 breast.
The subject of test [11] is MDA-MB-435 melanoma.
In test [12] the test system is SW-620 colon.
Test [13] deals with MCF7 breast.
The subject of test [14] is HCT-116 colon.
Test [15] relates to HCC-2998 colon.
The subject of test [16] is KM12 colon.
Test [17] relates to MDA-MB-468 breast.
In test [18] the test system is RPMI-8226 leukemia.
Test [19] relates to OVCAR-3 ovarian.

Compounds without any hit were thinned out: in the full panel of roughly 83,000, 20% have a hit.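 The test compound was applied at a single concentration to cells in 96-well plates for 48 hours, and percent growth was recorded.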 Values without a mark were called inactive. Active and inactive are the calls of the source. The calls were made as follows: active = growth percent below 10; inactive = the rest.

For the molecule `CN(C)CCn1c2ccccc2c2nc3cc(C(F)(F)F)ccc3nc21`, the growth in test [1] is 11.1%; in test [2] it was 35.7%; in test [3] it was 38.8%; in test [4], 54.3%; in [5] it was 41.5%; in [6], 22.4%. Besides, the growth is 65.8% in test [7]; 30.2% in [8]; 59.4% in test [9]; 62.2% in [10]; 40.3% in test [11]; 22.5% in test [12]. Also, the growth was 6.18% (active) in test [13]; 16.8% in test [14]; 41.6% in test [15]; 42.9% in test [16]; 35.3% in test [17].

On to `CC1=C(C(=O)OCc2ccccc2)C(c2c(O)cc(O)cc2O)n2c(nc3ccccc32)N1` (stereo not given), for which the growth in test [1] was 18.5%; in test [18], 81.9%; in [3] it was 73.6%; in test [4] it was 84%; in [5], 44.4%; in test [6] it was 51%. In addition, the growth is 33.6% in test [19]; 31% in test [8]; 62.6% in test [9]; 55% in test [10]; 25% in test [13]; 26.1% in test [14]. The growth is 86.4% in [15], 46.3% in test [16] and -27.4% (active) in [17].

In the case of `COCOc1cc2c(=O)c(C)c(C(=O)N[C@@H](Cc3ccccc3)C(O)C(=O)NCc3ccccc3)oc2cc1OC` (stereo not given in full), the growth in test [18] is 67.3%; in [2] it was 2.29% (active); in test [3] it was 92.5%; in [4], 28.2%; in test [5], 22.8%; in [6], 57.6%. The growth is 65.4% in test [19]; 9.01% (active) in test [7]; 88% in test [8]; 40.7% in test [9]; -35.5% (active) in [10]; 11.2% in test [11]. Moreover, the growth in test [12] was 31.1%; in test [13], 17.3%; in test [14], -10.4% (active); in test [15], 57.3%; in [16], -32.6% (active); in [17] it was 13.9%.

Consider `COc1ccccc1/C=C/C(=O)c1ccc(OC)c(S(N)(=O)=O)c1`, for which the growth in [18] is 4.34% (active); in test [3], 12.4%; in test [4] it was 42.9%; in test [5], 47.5%; in [6], 38.9%; in test [19] it was 7.84% (active). The growth is 60.4% in test [7]; 22.9% in [8]; 17% in [9]; 27.2% in test [11]; 20.5% in [12]; 8.25% (active) in test [13]. Besides, the growth is 5% (active) in [14], 29.5% in test [15], 6.73% (active) in [16] and 20.7% in test [17].

Turning to `COc1ccc(NC(=O)Cn2c(/C=C/c3cccc([N+](=O)[O-])c3)nc3ccccc3c2=O)cc1`, the growth in test [18] is 124%; in [2], 43.3%; in test [3], 118%; in [4], 44.7%; in test [5], 42%; in [6], 104%. For the same molecule, the growth was 50.7% in [19]; 66.8% in [7]; 70.8% in test [8]; 69.2% in test [9]; 99.8% in test [11]; 92.6% in test [12]. The growth in test [13] is 46.8%; in test [14], 55.4%; in test [15] it was 112%; in [16], 77.5%; in test [17], 83.6%.

Consider `COc1ccc(C2=NN(c3ccccc3)C(c3ccc(OCc4ccccc4)c(OC)c3)C2)cc1OC` (stereo not given), for which the growth in test [18] is 120%; in test [2] it was 92.6%; in test [3], 102%; in [4], 113%; in test [5], 98.1%; in test [6], 102%. For the same molecule, the growth in test [19] is 109%; in test [7] it was 94.1%; in test [8], 109%; in test [9], 89.4%; in test [11] it was 105%; in [12], 101%. Moreover, the growth was 84.8% in test [13]; 85.9% in [14]; 117% in test [15]; 91.8% in [16]; 105% in [17].

With `Cc1cc(C)n(-c2ccc3nnc(-c4ccccc4)n3n2)n1`, the growth is 119% in test [18]; 128% in [3]; 92.9% in test [4]; 128% in test [5]; 111% in test [6]; 91.6% in test [19]. Further, the growth was 117% in test [7]; 76.1% in test [8]; 95.5% in [9]; 106% in test [11]; 103% in [12]; 89.9% in [13]. The growth is 106% in [14], 103% in [15], 97.4% in test [16] and 97% in test [17].

For the molecule `CCN1CCN(Cc2ccc(C(=O)Nc3cccc(C#Cc4cccc5[nH]nc(N)c45)c3)cc2C(F)(F)F)CC1`, the growth is -30.9% (active) in test [18]; -96.8% (active) in test [2]; -88.8% (active) in [3]; -24.8% (active) in test [4]; -69.2% (active) in test [5]; -44.7% (active) in [6]. For the same molecule, the growth in [19] was -22.1% (active); in test [7], -15.8% (active); in test [8] it was -27% (active); in [9], -67.2% (active); in [11], -69.1% (active); in [12], -50.5% (active). In addition, the growth in test [13] is -84.9% (active); in test [14], -86.8% (active); in test [15] it was -91.5% (active); in test [16], -73.2% (active); in test [17] it was -85.5% (active).

As to `COc1ccc(C(=O)/C=C/c2ccc3ccccc3c2)cc1S(N)(=O)=O`, the growth in [18] was -17.5% (active); in test [2], -60.6% (active); in [3], -43.4% (active); in test [4], 32.5%; in [5], 22.5%; in [6] it was -8.23% (active). Further, the growth in [19] was -41.9% (active); in [7], 68.8%; in test [8] it was 18.9%; in [9], -39.5% (active); in test [11], 1.97% (active); in test [12] it was -42.8% (active). Besides, the growth in [13] was -75.2% (active); in test [14] it was -97.8% (active); in [15] it was -76.9% (active); in test [16], -74% (active); in test [17] it was -67% (active).
